According to PubChem BioAssay AID1508600 (Functional Genomics Laboratory (NCATS/FGL), 2020):
The campaign covered roughly 53,000 sequences. About 3,700 (7%) were called active. This excerpt belongs to a sample that is enriched for actives. Values without a mark were called inactive.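 How the source made its calls: active means gene knockdowns whose robust z-score for IL-1 alpha signal is at least 2 or at most -2, so actives lie on both sides; inactive means the rest.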

Assay: Components of the Cytosolic LPS Sensing Pathway: Gene Identification via Genome-wide siRNA Screen;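 further: robust z of the log signal after scaling to non-targeting control siRNA wells of the plate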
Settings: RAW264.7 macrophages, IL-1a HTRF, actives lie on both sides, screened at 100 nM (by protocol), cells primed 5 h with Pam3CSK4 first
Outline: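 Supernatant IL-1a by HTRF from RAW264.7 cells primed with Pam3CSK4 (5 hours) and transfected with LipidA (24 hour) after 48h siRNA knockdown at 100 nM; cell viability checked with CellTiter-Glo.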

Row | Sequence | z-score
1 | GCCUAUUCGAAUUUGGGAATT against Ogt | -0.0977
2 | CUAUGUGGUCACAAUAGAGTT against Olfr1360 | 0.411
3 | GGGUGACCUUUACGUCUUCTT against Reep1 | 0.0877
4 | CCAUUUAUUUGGACUUGUATT against Lig4 | 0.303
5 | GCCAAGGUGCAGAUAAGGUTT against Rhox7a | 2.6 (active)
6 | GGUCAAGUGUAACAAAGAATT against Bcorl1 | -0.417
7 | GGAAAGAUUUAUUUUGACGTT against Vnn3 | 0.286
8 | CCUUUAUGGGACACUAUUUTT against Alb | 0.588
9 | GCCACGGCCAGUAAAACAUTT against Cdcp1 | 0.335
10 | GGUGUUUGAUAGGUAUCUUTT against Ptpa | -1.12
11 | GUAUUGGAUACGAAGCAGATT against Defb2 | -0.154
12 | GGUUGAUGAGUUUAGGUUUTT against Cpsf2 | 0.264
13 | GCAGUAUGUAAACCCUUACTT against Olfr1463 | 0.558
14 | GGCAGCAAGUUUUUUAAUCTT against Cap1 | 0.464
15 | GGGACUUGGAUCGAAUGGATT against Apeh | 0.326
16 | GCUAAUAACUUUUCAGUGATT against Olfr381 | 0.549
17 | GCAAGUGCGGAAGAAAGGATT against Afap1l2 | 0.0285
18 | GGGAGCUGUUAACCUCAUCTT against Mthfr | 3.34 (active)
19 | GGAGUUCCAGAAGCUUCUATT against Vwa3b | -1.72
20 | GGCAGGUUUUUGACAACUUTT against Fxyd4 | 3.2 (active)
21 | GCAACUGAGGCUUUCUUUGTT against Copg1 | -1.53
22 | GGAUAAAAGCAUUUGAGUCTT against Acp1 | 0.694
23 | GGAAGAUCCGCUUCAACGUTT against Mab21l4 | 1.2
24 | GGCAGCUAAACUGUGUUAUTT against Tex11 | -1.36
25 | GGCAAAGUACUACGUGCAGTT against Sh3bp5 | -0.225
26 | CCCUAUCUUCAGGCCAUUGTT against Gm10283 | -1.97
27 | CCCGUGCCUUCCUUAAAGCTT against Ggt6 | 0.327

Row | Sequence | z-score
28 | UUUGCAUGUACAGAAUGCUTT against Olfr312 | 1.54
29 | GGUAUUUCAGAUAACCUGGTT against Bbs12 | 2.9 (active)
30 | GCAAGAAGUAUUUUCAGUATT against Galnt4 | 1.34
31 | GCCUCCAUUAUUUGUUCUGTT against Olfr1058 | -0.177
32 | GCAUGACAGUCAACACAAGTT against Slc35f6 | 2.04 (active)
33 | CGGAAAAAUGGAAGUAUAGTT against Mrtfb | -0.687
34 | CGGCCUCCAUGUUAAGAUATT against Csf2rb2 | -0.249
35 | GGUCAGUGGAGCUCUCUAUTT against Fam234a | 1.43
36 | GGCCAGUGUGUGGUCUAAGTT against Cd1d2 | 1.89
37 | GGAUGAAGAUGGAGAUCUUTT against Tfg | 2.14 (active)
38 | CCUUAAAAGUAACCACUGUTT against Slc6a6 | 2.38 (active)
39 | GCCAUUAACUAUGGGACCUTT against Lck | -0.0729
40 | GGGAGAAAUGCCUUUAGUCTT against Erfe | 3.79 (active)
41 | GGUGACCAAGCAGAUAACATT against Prcc | -1.19
42 | GGUAGUGAGUACUUUGGAATT against Amy2a5 | -1.16
43 | GGAGAACAGACACAGGGUGTT against Dlgap5 | -0.284
44 | GAUACUUGGCUCCUAGAAGTT against Olfr803 | -1.22
45 | GGUCUUGCUGUUCGAAGAATT against Gsx1 | 0.417
46 | CGUAAGUGGACGACGGUUCTT against Kcnd3 | 0.106
47 | GGAGAUUGAGAACACAAGCTT against Hipk2 | 2.37 (active)
48 | GCCUUUCCACCGAUGAAAUTT against Dpyd | -0.473
49 | CCGGAUUCGAGAGGUGAUGTT against Lrrc52 | 0.0804
50 | GCAAGUGAAAUCCAAACAGTT against Nabp1 | -1.54
51 | GGCAUUGGAUCUUCAUUUUTT against Slc18a1 | 2.35 (active)
52 | GGAGCCAGAACCUGAAAUUTT against Ankrd1 | 2.86 (active)
53 | GCCUCUGUUCCAUCUUGGATT against F830104G03Rik | 1.61
54 | UUCGCUCUUGGUCCCUUCATT against Olfr1322 | 1.06
